Compound activity deposited in PubChem BioAssay by National Center for Advancing Translational Sciences (NCATS).
An excerpt weighted towards active compounds, which were near 9.4% of everything screened.
Pf growth 48h = inhibits P. falciparum growth in the first generation, 48 h; 310,000 tested, 5.9% active; Potency, µM (titrated, usually from 28.7 µM), for inactives: at the top dose activity change, negative = inhibition, actives largely listed as inhibitors; P. falciparum luciferase growth in erythrocytes, 48 h; AID 504832; note: % is set by controls: 0 for no effect and ±100 for the full control effect
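Compounds are pin-transferred into medium, infected erythrocytes (2% hematocrit, 0.1% parasitemia final) are added, and plates sit one parasite generation at 37 C in 5% CO2. Detection reagent is then added and luminescence measured.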
Pf growth 96h = P. falciparum growth inhibition at 96 hours; 320,000 tested, 6.9% active; P. falciparum luciferase reporter growth, 96 h; Potency, µM (doses to about 28.7 µM), for the others: at the top dose activity change, negative = inhibition, hits mostly inhibitors; note: % is set by controls: 0 for no effect and ±100 for the full control effect
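P. falciparum expressing integrated firefly luciferase, in erythrocytes at 2% hematocrit, 0.05% parasitemia, incubated with compounds 96 h at 37 C, 5% CO2. Growth inhibition read as loss of luminescence; two-generation exposure targets delayed-death apicoplast inhibitors.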
SARS PLP yeast = SARS-CoV PLP inhibition in yeast; 330,000 tested, 0.19% active; Potency, µM (top dose mostly 32.9 µM), without a hit: at the top dose activity, positive = growth rescue, hits mostly activators; S. cerevisiae expressing SARS-CoV PLpro, growth rescue; calls by dose curve; note: 0% is about no effect; nearly all actives have a fitted effect of over 55% in size
AMA1 RON2 block = disrupts binding of P. falciparum AMA1 to RON2; AlphaScreen AMA1-biotinylated RON2 peptide binding; Potency, µM (doses to about 58.2 µM), inactives show at the top dose activity change, negative = inhibition, hits mostly inhibitors; 360,000 tested, 0.2% active; AID 720542;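 note: 0% = vehicle wells and -100% = peptide control; nearly all actives have a fitted effect of over 45% in size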
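AMA1 (3D7) with his tag at 25 nM final met compounds first, then biotinylated RON2 peptide at 25 nM; detection used donor plus acceptor beads, 10 µg/mL apiece, read by AlphaScreen after 30 min at room temperature.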
* = called active by the depositor; ? = inconclusive; nt = no result shown; [ ] = remark or other dose. Unless noted, calls come from the whole dose curve; as a rule, active = well fitted curve in the direction sought with a large enough effect; inconclusive = small, poorly fitted or top-dose-only effect, or another doubt; inactive = no such curve, though single readings can be large; an effect the other way counts as inactive or inconclusive. Potency is the fitted concentration of half-maximal effect.

SMILES	Pf growth 48h	Pf growth 96h	SARS PLP yeast	AMA1 RON2 block
COc1ccc(CSc2nnc(Cc3sc(-c4ccccc4)nc3-c3ccccc3)o2)cc1	12µM*	2.1µM*	-1%	17%
NC(=O)C1CCN(C(=O)N2c3ccccc3Sc3ccccc32)CC1	?	10%[5.75 µM]	-2%	14%
COc1ccccc1N1CCN(C(=O)NCc2ccc(Cl)cc2)CC1	-5%	24%	0%	-3%
CCNC(=O)C1Cc2ccccc2CN1S(=O)(=O)c1ccc(F)cc1 (centres undefined)	0.83µM*	25%	-1%	3%
CC1=C(C(=O)OCc2ccccc2)C(c2ccc(Cl)cc2)NC(=O)N1CCCCCC(=O)O (centres undefined)	?	12µM*	-15%	-2%
CN(C(=O)C1CCCC1)C1CCS(=O)(=O)C1 (centres undefined)	13%	2%	5%	-12%
CCOc1nc(SCCOc2ccc(Cl)cc2Cl)nc(N(C)C)n1	?	-29%	-38%	32%
O=Nc1ccc(NO)c2ccccc12	nt	nt	nt	7%
O=C(NCC(=O)N1CCN(S(=O)(=O)c2ccc3c(c2)OCCO3)CC1)c1ccccc1F	nt	nt	-1%	-4%
COc1cc(/C=C2\SC(=S)N(CCC(=O)Nc3ccccc3O)C2=O)cc(OC)c1OC	?	13µM*	2%	-7%
CC(=O)Nc1ccc(C(=O)Nc2nc(-c3ccccn3)cs2)cc1	?	?	1%	-20%
Cc1noc(C)c1S(=O)(=O)NCCN1CCN(c2ccccc2)CC1	8%	12µM*	nt	-20%
CCCCc1ccc(N=N/C(C(=O)Nc2cc(OC)c(NC(C)=O)cc2OC)=C(/C)O)cc1	?	4.7µM*	-18%	-11%[2.32 µM]
Cc1cc(C)nc(Nc2ncc(O)n2-c2ccccc2)n1	41%	?	2%	3%
CC1(C)Oc2ccc(C(=O)N3CCCC3)cc2N(CC(=O)NCc2ccccc2)C1=O	-5%	-7%	4%	1%
Cc1ccc(Nc2c(-c3ccccc3O)nc3cnccn23)cc1	5.9µM*	0%	-16%	-3%
Cc1oc(-c2ccccc2F)nc1CS(=O)(=O)CC(=O)NCCN1CCCC1	?	38%	6%	-7%
CC(=O)O/N=C/c1c(N2CCOCC2)n(C)c2ccccc12	3.7µM*	3.7µM*	-23%	52%
CN(C)/C=N/c1nc(Sc2ccc(C(F)(F)F)cc2[N+](=O)[O-])n[nH]1	7%	79%	0%	-13%
O=C(Cc1ccc(S(=O)(=O)N2CCOCC2)s1)N1CCN(S(=O)(=O)c2ccc(Cl)cc2)CC1	7.4µM*	4.7µM*	-7%	-5%
Cc1cccc(C)c1OCC(O)CN(Cc1ccccc1O)C1CCCCC1 (centres undefined)	0.26µM*	0.26µM*	-3%	-6%
CCCCn1c(=O)n(CC(=O)Nc2ccc(OC)c(Cl)c2)c(=O)c2c1nc(CO)n2CCC	10µM*	nt	1%	3%
COCCN1C(=O)/C(=C/c2ccc(OCc3ccc(C(=O)O)cc3)c(OC)c2)SC1=Nc1ccccc1	12µM*	8.3µM*	-30%	-7%
COc1ccccc1CN1CCNC(=O)C1CC(=O)NCc1csc(C)n1 (centres undefined)	6%	?	-1%	16%
CC(=O)c1cccc(NC(=O)CSc2ccc(-c3sc(C)nc3C)nn2)c1	-15%	13µM*	-3%	-9%
SMILES	Pf growth 48h	Pf growth 96h	SARS PLP yeast	AMA1 RON2 block
Fc1ccc(CSc2ccc3nnc(-c4ccccn4)n3n2)cc1	3.7µM*	3.3µM*	-1%	9%
C#CCOCCOCCOCCNc1nc(N2CCN(C(=O)Cn3cc(CCCN=C(N)N)nn3)CC2)nc(N2CCN(C(=O)[C@H](C)n3cc(CCCN=C(N)N)nn3)CC2)n1	?	?	-9%	-3%
CCCCN1CC(O)C(O)C(O)C1CO (centres undefined)	3%	?	nt	nt
Cc1ccc2[nH]c(=O)c(C(c3nnnn3C(C)(C)C)N(Cc3ccco3)CC3CCCO3)cc2c1 (centres undefined)	6.6µM*	?	3%	8%
COc1ccccc1NS(=O)(=O)c1ccc(C(=O)Nc2ncccc2O)cc1	4.7µM*	?	-3%	30%
Cc1ccc2nc(-c3ccc(O)cc3)c(Nc3ccc4c(c3)OCCO4)n2c1	nt	?	-4%	-10%
CN1CCN(C(=O)c2ccc3c(c2)N(Cc2ccc(Cl)cc2)C(=O)c2ccccc2S3=O)CC1 (centres undefined)	10µM*	-19%	9%	3%
Cn1c(Cn2nnc3ccccc32)nnc1SCC(=O)N1c2ccccc2Sc2ccccc21	?	10µM*	11%	0%
CCc1cc(-c2[nH]ncc2-c2ccc3c(c2)OCO3)c(O)cc1O	?	?	-6%	10%
Fc1ccc(CN2CCN(c3ncnc4scc(-c5ccccc5)c34)CC2)cc1	?	10µM*	-2%	0%
Cn1nc(C(=O)OCC(=O)Nc2ccc(F)cc2Cl)c2ccccc2c1=O	nt	nt	20%	14%
CC(C)NS(=O)(=O)c1ccc(NC(=S)NC(=O)c2cccc([N+](=O)[O-])c2)cc1	19%	13µM*	7%	41%
O=C1N=c2ccccc2=C1c1sc(=S)n(-c2ccc(O)cc2)c1O	-1%	?	-2%	2%
COc1ccc(OC)c(/C=C/C(=O)OCC(=O)NC2CCCCCCC2)c1	-17%	?	0%	44%
Cc1ccc(S(=O)(=O)NCC(=O)N(c2ccccc2)C(C(=O)NCc2ccccc2)c2ccco2)cc1 (centres undefined)	-15%	13µM*	5%	-22%
COc1ccc(CCNC(=O)C(=O)NCC2OCCN2S(=O)(=O)c2ccc3c(c2)OCCO3)cc1 (centres undefined)	7%	?	0%	-4%
Cc1cc(C)cc(C(=O)NC(=S)Nc2ccc(Cc3ccncc3)cc2)c1	?	-8%	-18%	6%
CCOc1ccccc1CN1CCNC(=O)C1CC(=O)N(C)Cc1cnccn1 (centres undefined)	3%	?	16%	5%
Clc1cccc(CN2CCc3c([nH]c4ccccc34)C2)c1Cl	1.9µM*	?	-3%	-20%
Cc1ccc(N=Cc2c(O)n(C)c(=O)n(C)c2=O)cc1	19%	-10%	3%	1%
O=C(OCc1cccc([N+](=O)[O-])c1)c1cc(=O)[nH]c2ccccc12	31%	35%	1%	nt
COc1ccc(CN(C)C(C)C(=O)Nc2ccc(S(=O)(=O)N3CCCCC3)cc2)cc1F (centres undefined)	10µM*	?	-1%	-9%
CCOC(=O)C(C)N1C(=O)S/C(=C/c2cc(C)n(-c3ccncc3)c2C)C1=O (centres undefined)	?	13µM*	-2%	-22%
CCN(CC)S(=O)(=O)c1ccc2[nH]cc(C(=O)NC3CC3)c(=O)c2c1	-7%	0.47µM*	-1%	-1%
Cc1ccc(-c2nn3c(C)nnc3c3ccccc23)cc1S(=O)(=O)NCCO	-18%	27%	-1%	-9%
